Compound activity deposited in PubChem by National Center for Advancing Translational Sciences (NCATS).
Nrf2 inh – blocks Nrf2 signaling; 360,000 tested, 2.1% active; Potency, µM (doses to about 46 µM), without a hit: top-dose activity change, negative = inhibition, hits mostly inhibitors; A549 ARE-Fluc reporter, luciferase luminescence, 18-24 h; AID 504444; note: % is set by controls: 0 for no effect and ±100 for the full control effect; nearly all actives have a fitted effect of over 60% in size
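Nrf2 activity is the BugLite luminescence, read 15 min after reagent at room temperature, following CellTiter-Fluor cytotoxicity readout (30 min, 37C). Compound titrations were applied for 18-24 h to 5000 A549 ARE_Fluc cells/well in 5% FBS OPTI-MEM.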
TrxR1 inh – rat TrxR1 inhibition | O89049 | 390,000 tested, 1% active | Potency, µM (top dose mostly 114 µM), for the others: at the top dose activity change, negative = inhibition, actives largely listed as inhibitors | recombinant rTrxR1, NADPH fluorescence consumption, selenite substrate; note: % is set by controls: 0 for no effect and ±100 for the full control effect; nearly all actives have a fitted effect of over 65% in size
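Rat TrxR1 (90 nM in the dispensed reagent) was pre-reduced with 400 uM NADPH for 5 min at room temperature, then incubated with compound for 15 min. After 400 uM selenite was added, NADPH fluorescence (Ex 340/Em 450 nm) was followed for 8 min.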
IDH1 R132H inh – human IDH1 R132H inhibition. 390,000 tested, 0.093% active. Potency, µM (series often up to 76.6 µM), inactives show top-dose activity change, negative = inhibition, most hits filed as inhibitors. O75874. IDH1-R132H enzyme, NADPH consumption, diaphorase/resazurin fluorescence; note: % is set by controls: 0 for no effect and ±100 for the full control effect; nearly all actives have a fitted effect of over 65% in size
Target sequence (O75874 whole entry R132H, stated change not applied): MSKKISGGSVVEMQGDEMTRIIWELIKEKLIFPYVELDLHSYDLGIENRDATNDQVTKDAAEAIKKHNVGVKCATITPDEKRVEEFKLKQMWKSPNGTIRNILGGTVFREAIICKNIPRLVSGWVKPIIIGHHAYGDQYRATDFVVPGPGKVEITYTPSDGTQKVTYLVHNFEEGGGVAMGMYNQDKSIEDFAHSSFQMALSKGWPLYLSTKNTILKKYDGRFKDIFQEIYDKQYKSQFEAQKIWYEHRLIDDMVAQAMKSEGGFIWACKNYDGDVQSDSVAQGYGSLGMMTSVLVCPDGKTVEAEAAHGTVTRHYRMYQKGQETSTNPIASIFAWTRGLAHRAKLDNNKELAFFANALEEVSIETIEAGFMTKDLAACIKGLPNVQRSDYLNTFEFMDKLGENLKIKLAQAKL
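IDH1-R132H (0.5 ug/mL) preincubated 30 min with compound, then NADPH (0.016 mM) and alpha-KG (2 mM) added; 80 min at RT, pH 7.5. Remaining NADPH coupled via diaphorase/resazurin to fluorescence (540/590 nm); concentration-response curves normalized to no-enzyme control.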
Mito fusion act – mitochondrial division inhibition or fusion activation; Potency, µM (doses to about 46.1 µM), inactives show at the highest dose growth rescue (activation), usual class: activators; 320,000 tested, 0.23% active; S. cerevisiae fusion-defective mutant growth rescue, CellTiterGlo 48 h; note: % of control where 0% means no effect; nearly all actives have a fitted effect of over 45% in size
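Luminescent cell viability in 1536-well qHTS format served as the measure of rescued growth in ts fusion-mutant S. cerevisiae cultured on non-fermentable YPEG for 48 hours at 37C.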
TrxR1 substrate – is turned over as a substrate by rat TrxR1. 390,000 tested, 0.01% active. Potency, µM (highest dose often 114 µM), for the others: top-dose activity change, negative = substrate turnover. purified TrxR1 substrate turnover, NADPH consumption readout. O89049; note: % is set by controls: 0 for no effect and ±100 for the full control effect; nearly all actives have a fitted effect of over 50% in size
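Rat TrxR1, dispensed at 90 nM, was prereduced with 400 uM NADPH (final) for 5 min at ~22 deg C, then incubated with compound 15 min before 400 uM selenite. A first-read NADPH fluorescence drop versus no-compound background flagged substrates.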
A549 tox – kills or reduces viability of A549 cells in Nrf2 counter-screen; 390,000 tested, 0.16% active; Potency, µM (highest dose often 46 µM), without a hit: at the highest dose activity change, negative = cytotoxicity, hits mostly inhibitors; A549 ARE-Fluc cells, CellTiter-Fluor viability, 18-24 h; note: % is set by controls: 0 for no effect and ±100 for the full control effect
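A549 ARE_Fluc cells in 5% FBS OPTI-MEM were exposed to compounds in concentration-response for 18-24 h at 37 deg C. Viability was read by CellTiter-Fluor fluorescence (Ex 405/Em 525) after 30 min, before the luciferase read.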
Starred values were filed as active, the others as inactive; u = inconclusive; x = no result given; ! = not active in a repeat; [ ] = another dose, or the depositor's remark. Most compounds without a hit are left out; they make up all but 3.1% or so of the library. Calls come from the whole dose curve; as a rule, active = well fitted curve in the direction sought with a large enough effect; inconclusive = small, poorly fitted or top-dose-only effect, or another doubt; inactive = no such curve, though single readings can be large; an effect the other way counts as inactive or inconclusive. Potency is the fitted concentration of half-maximal effect.

SMILES | Nrf2 inh | TrxR1 inh | IDH1 R132H inh | Mito fusion act | TrxR1 substrate | A549 tox
Cc1cc(C)cc(Nc2nc(-c3ccc(S(=O)(=O)N4CCCC4)cc3)cs2)c1 | u | 26% | -3% | 5% | 18% | 2%
O=c1[nH]c(=O)n(-c2ccc(F)cc2)c2c1C(C(F)(F)F)(C(F)(F)F)N=C(c1ccc(F)cc1)N2 | 16µM* | 4% | 0% | -6% | 1% | u
O=C1CCc2cc(S(=O)(=O)Nc3ccccc3)ccc2N1 | -2% | 6% | 2% | 1% | -2% | -7%
ClC(Cl)(Cl)c1nc2ccccc2n2nncc12 | u | 31% | -6% | 13µM* | -1% | u
O=C(O)c1cc([N+](=O)[O-])c(Sc2nc3ccccc3[nH]2)c([N+](=O)[O-])c1 | -26% | u | -7% | 3% | 3% | -14%
CCOc1ccc(CCNC(=O)c2cnc3sc(N4CCCCC4)nn3c2=O)cc1 | u | 29%[57.1 µM] | 12% | x | 12%[57.1 µM] | 0%
Cc1ccc2c(c1)c(=O)c1c3n2CCN(C(=O)CCl)C3CC1 (stereo unspecified) | 8% | 14µM* | 8% | -7% | 14%[57.1 µM] | 2%
O=C(Nc1cccc(C(F)(F)F)c1)Nc1ccc(N2CCCC2)c(S(=O)(=O)Nc2ccccc2Cl)c1 | 3.3µM* | 29%[57.1 µM] | 2% | 6% | -2%[57.1 µM] | u
COc1ccc(Cl)cc1NC(=O)Cn1nnc2sc(-c3ccccc3)cc2c1=O | 12% | -15% | x | x | 1% | 2%
O=C(NCN1CCc2ccccc2C1)c1cnccn1 | 10% | 20µM* | -8% | -1% | -4% | -13%[1.84 µM]
Cc1ccc(S(=O)(=O)CNC(=S)c2ccc3ccccc3c2)cc1 | 3% | 40µM* | -4% | 3% | -16% | 15%
COc1cccc(-n2nc(C#N)c(Cl)cc2=O)c1 | u | 4µM* | 4% | -18% | 5%[57.1 µM] | u
O=C(CC1C[C@H](C(=O)N2CCOCC2)[C@@]2(CCC3CCCC3)c3[nH]c4ccccc4c3CCN2C1=O)NCC12CC3CC(CC(C3)C1)C2 (stereo partly specified) | 23µM* | 0% | -5% | x | -11% | u
CC1CCN(S(=O)(=O)c2cc(C(=O)NCCc3ccccc3)n(C)c2)CC1 | x | 1%[57.1 µM] | 1% | x | 2%[57.1 µM] | 13%
CCOc1cccc(C2CC(=O)Nc3cc4c(cc32)OCCO4)c1 (stereo unspecified) | 15µM* | 12% | 14% | x | -2% | -8%
Cc1ccc(NC(=O)CCSCCC(=O)Nc2ccc(C)c(C)c2)cc1C | 6% | 3% | 3% | 1% | -1% | -4%
COc1ccc(N=Nc2ccc(O)c3ncccc23)cc1 | 12µM* | 17% | 5% | 7% | 2% | u
Cc1ccc(CNC(=O)c2ccc(CSCc3ccc(C)cc3)o2)cc1 | x | 4%[57.1 µM] | -15% | x | -1%[57.1 µM] | -3%
O=C(Nc1nnc(-c2ccco2)o1)c1ccc2ccccc2c1 | -26% | 13% | 4% | 13µM* | 8% | 12%
O=C(CN1C(=O)c2ccccc2S1(=O)=O)c1ccc(F)cc1 | 13µM* | 17% | 3% | -3% | -3% | 1%
Cn1cnc([N+](=O)[O-])c1Sc1ncnc2nc[nH]c12 | -8% | 25µM* | 0% | -17% | 7%[57.1 µM] | -20%
Cc1nn(-c2ccccc2)nc1C(=O)c1c(C)[nH]n(-c2ccccc2)c1=O | 21µM* | -11% | -6% | 0% | -7% | u
OCc1cnc(SCc2cccc(F)c2)n1Cc1ccc(F)cc1 | x | 0%[57.1 µM] | -2% | x | 2%[57.1 µM] | 18%
O=S(=O)(/N=C(/Sc1ccccc1)c1ccccc1)c1ccc(Cl)cc1 | -13% | 23% | x | x | 15% | -2%
O=C(C[C@H]1C[C@H](C(=O)N2CCCCC2)[C@@]2(CCc3ccccc3)c3[nH]c4ccc(Cl)cc4c3CCN2C1=O)NCCC1=CCCCC1 | 1% | -7% | 0% | x | -3% | 2%
SMILES | Nrf2 inh | TrxR1 inh | IDH1 R132H inh | Mito fusion act | TrxR1 substrate | A549 tox
O=C(c1ccc2c(c1)N(Cc1cccc(Cl)c1)C(=O)c1ccccc1S2(=O)=O)N1CCN(Cc2ccccc2)CC1 | x | 34%[57.1 µM] | 3% | x | 2%[57.1 µM] | 5%
CCN(C(=O)COC(=O)/C=C/c1ccc(Cl)c(Cl)c1)c1c(N)n(Cc2ccccc2)c(=O)[nH]c1=O | 15µM* | 8% | 8% | x | 2% | -14%
COc1cc(C=C(c2nc3ccccc3s2)c2nc3ccccc3s2)ccc1O | u | -3% | 0% | 16µM* | 0% | -1%
CC(NC(=O)/C(C#N)=C/c1ccc([N+](=O)[O-])o1)c1ccccc1 (stereo unspecified) | -4% | 7.9µM* | -25% | -51% | -8% | 2%
CC(=O)c1cccc(Nc2c3c(nc4ccccc24)CCC3)c1 | -14% | 18% | -6% | -3% | -1% | 1%
Cc1ccc(Cn2ccc(NC(=O)c3cc(-c4ccc(Cl)cc4)on3)n2)cc1 | x | 17% | 2% | -3% | 10% | 0%
CCCCN(C(=O)Cn1ncc(Cl)c(Cl)c1=O)c1c(N)n(CC(C)C)c(=O)[nH]c1=O | 4% | 56µM* | -5% | 5% | -12% | 0%
CC(C)(C)c1ccc(OCCC(=O)Nc2cccc(S(=O)(=O)NC3=NCCCCC3)c2)cc1 | 18µM* | 6%[57.1 µM] | 0% | -15% | -7% | u
CC1CCC(NC(=O)COc2ccc(C(=O)c3ccccc3)cc2)CC1 (stereo unspecified) | 18µM* | -11%[57.1 µM] | 1% | 16% | -1%[57.1 µM] | 4%
Cc1c(-c2nc(-c3ccc4c(c3)OCO4)no2)nnn1-c1ccc(C(C)C)cc1 | u | 19%[57.1 µM] | 11% | x | 2%[57.1 µM] | -1%
CCC(=O)Nc1ccc(-c2nnc(SCc3ccccc3)n2C)cc1 | x | 31% | x | x | 11% | x
C/C=C(\C)C(=O)N1CC2(CC(c3cccc(NC(=O)COc4ccc(Cl)cc4)c3)=NO2)C[C@@H]1C(N)=O (stereo partly specified) | 6% | 1%[57.1 µM] | 8% | 13% | -8%[57.1 µM] | -2%
Cc1cccc(NC(=O)C2CCN(S(=O)(=O)c3ccc4c(c3)OCCCO4)CC2)n1 | 15µM* | 7%[57.1 µM] | -1% | 2% | 0%[57.1 µM] | -14%
